# PRMT1 FP inh – blocks human protein arginine methyltransferase 1. recombinant PRMT1, activity-based probe fluorescence polarization. inhibition, % at 2.79 µM. hit rate 1.3% among 370,000. AID 652257;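 active means inhibition above about 21% made by adding two undisclosed values, limit read from the data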
# UHRF1 MBD2 ctr – human UHRF1 methylated DNA binding inhibitors | Q96T88 | UHRF1 binding to methylated oligo, TR-FRET | inhibition, % at 4.4 µM | hit rate 0.75% among 370,000 | AID 687016; in the data active means inhibition above about 21%;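 further: UHRF1 SRA domain binding a hemimethylated CpG hairpin DNA probe; 0% = median of test compound wells and 100% = reference inhibitor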
# Target sequence (Q96T88 whole entry, looked up, the tested form may be a part): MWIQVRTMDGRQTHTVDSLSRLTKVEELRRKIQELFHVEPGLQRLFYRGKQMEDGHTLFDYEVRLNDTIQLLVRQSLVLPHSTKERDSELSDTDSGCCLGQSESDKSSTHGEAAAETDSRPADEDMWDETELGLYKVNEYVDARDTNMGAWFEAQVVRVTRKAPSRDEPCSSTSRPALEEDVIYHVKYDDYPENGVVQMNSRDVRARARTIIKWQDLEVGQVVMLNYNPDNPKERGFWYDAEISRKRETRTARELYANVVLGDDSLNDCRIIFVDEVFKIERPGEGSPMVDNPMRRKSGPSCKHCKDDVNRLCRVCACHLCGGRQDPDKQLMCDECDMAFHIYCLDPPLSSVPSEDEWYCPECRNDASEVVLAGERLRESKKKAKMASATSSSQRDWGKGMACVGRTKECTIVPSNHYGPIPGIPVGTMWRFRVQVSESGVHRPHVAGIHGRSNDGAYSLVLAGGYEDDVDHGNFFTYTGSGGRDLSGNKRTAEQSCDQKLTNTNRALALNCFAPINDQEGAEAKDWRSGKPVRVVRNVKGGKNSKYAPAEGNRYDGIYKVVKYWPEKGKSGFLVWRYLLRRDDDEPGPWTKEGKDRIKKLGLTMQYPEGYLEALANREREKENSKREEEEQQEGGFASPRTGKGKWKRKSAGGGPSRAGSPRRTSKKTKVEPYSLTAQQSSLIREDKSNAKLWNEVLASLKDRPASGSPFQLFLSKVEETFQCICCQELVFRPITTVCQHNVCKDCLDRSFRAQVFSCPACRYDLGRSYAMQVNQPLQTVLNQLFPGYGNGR
# ABHD5-PLIN5 inh – inhibitors of human ABHD5-perilipin-5 interaction | Q00G26+Q8WTS1 | Split G. princeps luciferase complementation, luminescence, 4 h | inhibition, % at 4 µM | hit rate 0.78% among 360,000 | AID 602281;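 active means inhibition above the mean inhibition across every tested compound plus 3 SD, cut at about 22% in these data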;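 further: 0% = DMSO only wells and the 100% control is not disclosed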
# MBD2 inh – blocks human MBD2 binding to methylated DNA. inhibition, % at 4.4 µM. hit rate 0.31% among 370,000. Q9UBB5. AID 686964. TR-FRET, MBD2 binding to methylated oligonucleotide; in the data active means inhibition above about 13%
# rCAG binder – molecules binding r(CAG) RNA repeats. r(CAG) RNA repeat, TO-PRO-1 dye displacement fluorescence. hit rate 1.3% among 370,000. inhibition, % at 3 µM;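 active means inhibition above the plate cutoff, the mean of all test compounds on that plate plus 3 SD, cut at about 35% in these data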;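 further: 0% = DMSO alone and 100% = 100 µM mitoxantrone as full dye displacement; higher means more dye released from RNA so lower well fluorescence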
# LEDGF integ inh – blocks HIV-1 LEDGF/p75-dependent DNA integration; TR-FRET IN-LEDGF/p75 DNA integration, Eu/Cy5; hit rate 0.64% among 370,000; inhibition, % at 3.7 µM;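 active means inhibition above the screen-wide mean plus 3 SD, cut at about 13% in these data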;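 further: signal is the Cy5 over europium emission ratio at 671 and 618 nm; 0% = plate median of compound wells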
# * = called active by the depositor; x = no result shown; + = active, no number. Most compounds without a hit are left out; they make up all but 4.1% or so of the library.
SMILES,PRMT1 FP inh,UHRF1 MBD2 ctr,ABHD5-PLIN5 inh,MBD2 inh,rCAG binder,LEDGF integ inh
O=C(CC1S/C(=N/N=C/c2ccco2)NC1=O)Nc1cccc(Cl)c1Cl (configuration not stated),22*,-5,10,-6,30,1
COC(=O)c1ccc(=O)c2nc3/c(=C/O)c(O)cc(=O)c3[nH]c12,29*,21*,3,7,69*,52*
C/C(=N\NC(=O)c1ccccc1O)c1cccc(NC(=O)c2ccccc2)c1,-2,-3,7,-2,8,-2
COC(=O)c1cc2c(c3c4cc(OC)ccc4n(S(=O)(=O)c4ccc(F)cc4)c13)C(=O)N(Cc1ccccc1)C2,-7,-2,x,-2,18,6
C#CCNC(=O)C[C@@H]1C[C@@](CCC(=O)OCC)(C(=O)OCC)C2=CCCCN2C1=O,6,-2,x,4,2,0
CC(C)C[C@H](NC(=O)C1CC1)C(=O)N1CCC[C@H]1C(=O)NCc1ccccc1,-3,-1,x,1,0,0
CCCCCCN1CCN(C2CN(Cc3ccccc3)S(=O)(=O)C2)CC1 (configuration not stated),2,-1,1,8,-3,0
C[C@H]1CN([C@@H](C)CO)C(=O)c2cc(C#CCC3CCCC3)cnc2O[C@@H]1CN(C)C(=O)CC1CC1,4,22*,4,5,3,3
O=[N+]([O-])c1ccc(Cl)c2c1C1C=CCC1C(c1ccccn1)N2 (configuration not stated),14,-6,6,-1,33,5
COc1ccc(S[C@]2(C(=O)N3CCCC3)CC(=O)N[C@@H]2c2ccc(OC)cc2)cc1,5,0,x,1,5,2
S=C(Nc1ccc(Cl)c(Cl)c1)Nc1nnc(-c2ccncc2)s1,-1,5,x,10,x,7
COC(=O)c1ccc(N2CCOCC2)c(NC(=O)Nc2cccc(OC)c2)c1,7,24*,-10,-4,2,-5
C=CCn1c(SCC(N)=O)nnc1-c1cnccn1,-4,74*,11,0,1,7
CC1CCC(NC(=O)c2nn(C)c3c2CSc2ccccc2-3)CC1 (configuration not stated),22*,6,-3,7,-2,-3
COc1ccccc1Nc1nc(N)nc(CN2CCC(C)CC2)n1,4,2,-5,3,-6,0
CCN(CC)CCOc1ccc(Br)cc1,-4,1,5,-1,-3,3
FC(F)(F)c1cc(Cl)c2nc(-c3ccccc3)c(Cc3cccc(Cl)c3)n2c1,-3,1,2,1,41*,3
Cc1[nH]nc2c1C(c1ccc(F)cc1)N(Cc1ccccc1)C2=O (configuration not stated),-3,1,x,-3,2,4
COC(=O)[C@]12C[C@H](CC(=O)NCc3cccs3)C(=O)N(Cc3ccc4c(c3)OCO4)C1=C[C@H](C(C)(C)C)O[C@@H]2C,0,4,x,4,3,-5
CC1=NOC(=O)/C1=C\c1ccc(-c2ccc(Cl)c(C(=O)O)c2)o1,10,28*,9,5,8,7
Cc1ccc(N2C(=O)CC(Sc3nccc(C)n3)C2=O)cc1 (configuration not stated),4,-1,0,3,-1,2
O=C(COC(=O)c1cc(F)cc(F)c1)NCCCc1ccccc1,-1,85*,5,7,-6,1
COP1(=O)CCOCC[C@H](CC(C)C)NC(=O)[C@H](CC(C)C)N1 (some centres not stated),4,0,x,1,x,-2
CCOC(=O)c1ccc(N2C(=O)CC(Sc3ncccn3)C2=O)cc1 (configuration not stated),21*,3,-3,-2,2,0
CCN1CCN(CCNC(=O)c2ccc(/C=C3/Sc4ccccc4N(Cc4cccc(Cl)c4)C3=O)cc2)CC1,-2,9,22*,7,3,-3
SMILES,PRMT1 FP inh,UHRF1 MBD2 ctr,ABHD5-PLIN5 inh,MBD2 inh,rCAG binder,LEDGF integ inh
Cc1cccc(S(=O)(=O)c2c(N)n(Cc3ccco3)c3nc4ccccc4nc23)c1,14,-6,6,-2,6,1
Cc1ccc2[nH]c3c(c2c1)CN(C(=O)CN(C)CC1OCCO1)CC3,22*,0,-7,-3,-1,2
CC(C)CCN1CCC(CN2C(=S)NC[C@@H]2Cc2ccccc2)CC1,-4,-2,4,-1,-2,5
N#C/C(=C\c1ccc(O)cc1)C(=O)N1CCCC1,2,21*,-2,8,0,-2
CC(C)(C)c1cc[n+](/C(C(=S)Nc2ccccc2F)=C(/[O-])c2ccc3c(c2)OCCO3)cc1,24*,1,-12,9,6,-2
COC(=O)c1ccc(CC(=O)c2c(C)cc(O)cc2O)o1,24*,-5,2,-4,23,10
CC1(C)CC(=O)C=C(Nc2ccccc2NC(=O)c2ccc(F)cc2F)C1,0,2,x,-3,0,-2
C[C@H]1COc2cc(Br)ccc2S(=O)(=O)N1Cc1cn(CC2CCCCC2)nn1,-3,-3,x,-1,0,5
Cc1c(CCC(=O)NCCCCCC(=O)O)c(=O)oc2cc3occ(-c4ccccc4)c3cc12,-6,1,5,0,10,4
CC(=O)O[C@@H]1[C@@]2(C)O[C@H]2CC[C@]23O[C@H]2[C@H](OC3=O)C2=C(C)C(=O)O[C@@]21O,1,-1,23*,2,5,0
COc1ccc(C#Cc2ccc3c(c2)O[C@H](CN(C)S(=O)(=O)c2ccccc2F)[C@H](C)CN([C@H](C)CO)S3(=O)=O)cc1,4,1,9,0,14,-3
COc1ccc(-c2nnn(CC(=O)N(CCCO)C(C(=O)NC3CCCC3)c3ccncc3)n2)cc1 (configuration not stated),2,28*,-3,-1,-1,-9
Fc1cccc(C[n+]2csc3ccccc32)c1,75*,-6,36*,-2,6,-3
CN(CCOC(=O)CCCc1ccccc1)C1CN(Cc2cn(Cc3ccccc3F)nn2)S(=O)(=O)C1 (configuration not stated),1,7,x,2,2,0
Cc1cccc(OCCCC(=O)Nc2ccc(S(=O)(=O)Nc3onc(C)c3C)cc2)c1,0,2,-1,0,48*,-1
CCCCn1c(N)c(N(CCC(C)C)C(=O)c2cc(-c3ccco3)nc3ccccc23)c(=O)[nH]c1=O,22*,4,13,7,12,8
OC12CC3C[C@H](C1)C(N1CCOCC1)[C@@H](C3)C2 (some centres not stated),1,52*,6,2,-2,-4
Cc1cc(/C=N/N2CCN(C)CC2)c(C)n1-c1ccc(Cl)cc1,-6,30*,7,3,-1,1
C=CC[C@]12C[C@@]3(O[C@H](c4ccc(C(F)(F)F)cc4)N=C3C[C@H](c3ccc(OC)cc3)[C@H]1C)N(Cc1ccncc1)C2=O,-7,2,x,-4,4,0
CSc1nc(-c2ccc(Cl)cc2Cl)[nH]c(=O)c1C#N,1,1,1,0,43*,5
O=C1CC(N2CCN(Cc3ccccc3)CC2)C(=O)N1c1ccc2c(c1)OCCO2 (configuration not stated),3,1,4,5,-8,1

# Source: PubChem BioAssay (The Scripps Research Institute Molecular Screening Center)
